Reference: PubChem BioAssay (EPA / NIEHS)
Inconclusive results are not listed. Calls of active or inactive are those of the source. The calls were made as follows, unless noted: active = hit-call score of the fitted dose curve at least 0.9, where 1 is the maximum; inconclusive = response in the unintended direction; inactive = score below 0.9.

Experiments:
[1] = ATG_M_19_CIS: Attagene CIS-FACTORIAL HepG2 Assay for M19 Transcription Factor (Internal Marker) (AID 2282939; active = hit-call score of the fitted dose curve at least 0.9, where 1 is the maximum; inactive = score below 0.9); conditions: HepG2 Attagene CIS-FACTORIAL M19 internal marker reporter; actives raise or lower the signal
Method in brief: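 HepG2, MRTU transient transfection, 24 h dosing. Total RNA → RT-PCR → 6-FAM primer extension → HpaI digest → CE fluorescence. Bidirectional curve fit, DMSO negative control.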

[2] = molecular target: Hepatocyte nuclear factor 3-beta (Homo sapiens) (UniProt Q9Y261); test: ATG_FoxA2_CIS: Attagene CIS-FACTORIAL HepG2 Assay for human Forkhead box A2 (FOXA2) (AID 2282942; active = hit-call score of the fitted dose curve at least 0.9, where 1 is the maximum; inactive = score below 0.9); conditions: HepG2 cis-reporter transcription factor activity, 24 h; actives raise or lower the signal
Method in brief: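 HepG2 transiently transfected with a multiplexed cis-promoter reporter library read endogenous FOXA2 activity. After 24 h compound exposure, reporter mRNA was quantified by RT-PCR, HpaI digestion and capillary electrophoresis. Bidirectional fit against DMSO.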

[3] = ATG_M_32_CIS: Attagene CIS-FACTORIAL HepG2 Assay for M32 Transcription Factor (Internal Marker) (AID 2282949; active = hit-call score of the fitted dose curve at least 0.9, where 1 is the maximum; inactive = score below 0.9;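 also: background control marker of the multiplexed CIS panel rather than a real target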); conditions: HepG2 Attagene cis-factorial M32 reporter, mRNA; actives raise or lower the signal
Method in brief: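 Following 24 h chemical exposure of HepG2 cells transiently expressing cis-promoter reporter constructs, reporter transcript levels were determined by RT-PCR with fluorescent labelling and capillary electrophoresis, then fitted bidirectionally against DMSO.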

[4] = ATG_PBREM_CIS: Attagene CIS-FACTORIAL HepG2 Assay for human Phenobarbital-responsive Enhancer Module (PBREM) (AID 2282955; active = hit-call score of the fitted dose curve at least 0.9, where 1 is the maximum; inactive = score below 0.9); conditions: HepG2 PBREM cis-reporter, Attagene multiplexed transcription; actives raise or lower the signal
Method in brief: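 HepG2 cells transiently transfected with multiple cis-regulated reporter units measure endogenous transcription factor activity; 24 h compound exposure. Reporter mRNA quantified by RT-PCR, fluorescent labelling, HpaI digestion and capillary electrophoresis; bidirectional fit versus DMSO.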

[5] = ATG_PXRE_CIS: Attagene CIS-FACTORIAL HepG2 Assay for human Pregnane X Receptor Element (PXRE) (AID 2282957; active = hit-call score of the fitted dose curve at least 0.9, where 1 is the maximum; inactive = score below 0.9); conditions: HepG2 Attagene CIS-FACTORIAL PXRE reporter, mRNA; actives raise or lower the signal
Method in brief: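 Transfect HepG2 with MRTUs (cis promoter elements); dose chemical, incubate 24 h; isolate RNA, RT with oligo(dT), PCR, 6-FAM label, HpaI cut, CE. Gain/loss fit vs DMSO.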

[6] = ATG_RORE_CIS: Attagene CIS-FACTORIAL HepG2 Assay for human RAR-related Orphan Receptor Element (RORE) (AID 2282959; active = hit-call score of the fitted dose curve at least 0.9, where 1 is the maximum; inactive = score below 0.9); conditions: HepG2 Attagene cis-factorial RORE reporter, mRNA; actives raise or lower the signal
Method in brief: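 HepG2 cells carrying transiently transfected cis-regulated reporter units; RORE-driven reporter mRNA quantified 24 h post-dosing by RT-PCR, 6-FAM primer extension, HpaI digestion and capillary electrophoresis. Bidirectional fit versus DMSO.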

[7] = molecular target: Hepatocyte nuclear factor 4-alpha (Homo sapiens) (UniProt P41235); test: ATG_HNF4a_TRANS: Attagene TRANS-FACTORIAL HepG2 Assay for human Hepatocyte Nuclear Factor 4 alpha (HNF4a) (AID 2282982); conditions: HepG2 HNF4a transactivation reporter, mRNA readout
Method in brief: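 Transfected HepG2 reporter cells are dosed for 24 h; reporter RNA is reverse-transcribed, amplified, fluorescently labelled and HpaI-digested before CE sizing. Positive-direction fit against DMSO.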

[8] = ATG_M_32_TRANS: Attagene TRANS-FACTORIAL HepG2 Assay for M32 Transcription Factor (Internal Marker) (AID 2282984); conditions: HepG2 Attagene TRANS M32 internal marker reporter;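 also: transcript level of a background control reporter unit measured by RT-PCR and capillary electrophoresis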
Method in brief: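 Using transiently transfected HepG2 cells exposed to test chemicals for 24 h, reporter transcripts are converted to labelled cDNA fragments and quantified by capillary electrophoresis. DMSO defines the activity baseline.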

[9] = molecular target: human Peroxisome Proliferator-activated Receptor alpha (PPARa), PPARA (gene 5465) (UniProt Q07869); test: ATG_PPARa_TRANS: Attagene TRANS-FACTORIAL HepG2 Assay for human Peroxisome Proliferator-activated Receptor alpha (PPARa) (AID 2283001)
Method in brief: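 Reporter transcripts from GAL4-UAS units in transfected HepG2 were quantified 24 h after dosing. Detection used reverse transcription, PCR, fluorescent primer extension and capillary electrophoresis, with DMSO as baseline.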

[10] = molecular target: human Retinoid X Receptor beta (RXRb), RXRB (gene 6257) (UniProt P28702); test: ATG_RXRb_TRANS: Attagene TRANS-FACTORIAL HepG2 Assay for human Retinoid X Receptor beta (RXRb) (AID 2283013)
Method in brief: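 Multiplexed TRANS reporter assay in HepG2; 24 h dosing; reporter mRNA by RT-PCR/CE fluorescence; gain-of-signal relative to DMSO.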

[11] = TOX21_p53_BLA_p2_viability: Viability Assessment in the Tox21 HCT-116 p53 Agonism Beta-lactamase Assay, Phase 2 (AID 2283591);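 also: compound exposure lasted 16 h at 37 °C; actives lower the ATP signal meaning cytotoxicity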
Method in brief: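 Cytotoxicity readout: CellTiter-Glo ATP luminescence, 30 min at room temperature, after the beta-lactamase read. Cells were HCT116 exposed 16 h at 37C to compounds pin-transferred at 217-fold dilution from DMSO stocks.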

[12] = molecular target: Cellular tumor antigen p53 (Homo sapiens) (UniProt P04637); test: TOX21_p53_BLA_p2_ratio: Tox21 HCT-116 p53 Agonism Beta-lactamase Assay, Ratio, Phase 2 (AID 2283592)
Method in brief: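 HCT116 p53-bla; 4000 cells/well; 5 h pre-incubation; cpd in DMSO, 217-fold dilution; 16 h 37C/5% CO2; CCF4-AM 2 h RT; Ex 405, Em 460/530 ratio; DMSO = baseline; positive fitting direction.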

[13] = TOX21_p53_BLA_p3_viability: Viability Assessment in the Tox21 HCT-116 p53 Agonism Beta-lactamase Assay, Phase 3 (AID 2283593);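 also: cells exposed to compound for 16 h before reading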
Method in brief: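 Cellular ATP was quantified by CellTiter-Glo luminescence, read after 30 min at room temperature. Beforehand, HCT116 cells (4000/well) received compound 5 h post-seeding, 217-fold diluted from DMSO, then incubated 16 h at 37C.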

[14] = TOX21_p53_BLA_p5_viability: Viability Assessment in the Tox21 HCT-116 p53 Agonism Beta-lactamase Assay, Phase 5 (AID 2283600)
Method in brief: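 4000 cells/well; 5 h pre-incubation; DMSO compounds pin-transferred, 217-fold dilution; 16 h, 37C/5% CO2; CCF4-AM 2 h RT; CellTiter-Glo 30 min RT; luminescence.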

[15] = molecular target: Cellular tumor antigen p53 (Homo sapiens) (UniProt P04637); test: TOX21_p53_BLA_p4_ratio: Tox21 HCT-116 p53 Agonism Beta-lactamase Assay, Ratio, Phase 4 (AID 2283601)
Method in brief: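 Signal is the blue/green (460nm/530nm) ratio of cleaved versus uncleaved CCF4-AM substrate, read after 2 h substrate loading. Cells were HCT116 carrying the p53-responsive beta-lactamase reporter, dosed 16 h at 37C, 5% CO2; CellTiter-Glo measured in parallel.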

[16] = ATG_Sox_CIS: Attagene CIS-FACTORIAL HepG2 Assay for human SRY-box transcription factor (SOX) (AID 2282960; active = hit-call score of the fitted dose curve at least 0.9, where 1 is the maximum; inactive = score below 0.9); conditions: HepG2 Attagene cis-factorial SOX reporter, mRNA; actives raise or lower the signal
Method in brief: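 HepG2 cells transiently transfected with multiple cis-regulated reporter units, then dosed for 24 h. Reporter mRNA quantified by RT-PCR, fluorescent labelling, HpaI digestion and capillary electrophoresis; bidirectional fit versus DMSO.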

[17] = molecular target: Retinoic acid receptor RXR-alpha (Homo sapiens) (UniProt P19793); test: ATG_RXRa_TRANS: Attagene TRANS-FACTORIAL HepG2 Assay for human Retinoid X Receptor alpha (RXRa) (AID 2283012)
Method in brief: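 Cells (HepG2) carried transiently transfected GAL4-responsive reporter units. Following a 24 h chemical incubation, reporter mRNA induction was read via RT-PCR fragment analysis; DMSO served as negative control and baseline.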

[18] = molecular target: Cellular tumor antigen p53 (Homo sapiens) (UniProt P04637); test: TOX21_p53_BLA_p3_ratio: Tox21 HCT-116 p53 Agonism Beta-lactamase Assay, Ratio, Phase 3 (AID 2283596)
Method in brief: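 HCT116 p53-bla cells (4000/well) given compound in DMSO (217-fold dilution) after 5 h, incubated 16 h at 37C. CCF4-AM substrate 2 h at room temperature; 460/530 nm emission ratio, gain fitted against DMSO.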

[19] = molecular target: Cellular tumor antigen p53 (Homo sapiens) (UniProt P04637); test: TOX21_p53_BLA_p5_ratio: Tox21 HCT-116 p53 Agonism Beta-lactamase Assay, Ratio, Phase 5 (AID 2283599)
Method in brief: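 Beta-lactamase reporter ratio (blue 460 nm over green 530 nm, 405 nm excitation) after 2 h CCF4-AM loading, in HCT-116 cells exposed 16 h at 37 C to compounds pinned at 217-fold dilution. Increases relative to DMSO baseline scored.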

[20] = molecular target: Retinoic acid receptor alpha (Homo sapiens) (UniProt P10276); test: ATG_DR5_RAR_CIS: Attagene CIS-FACTORIAL HepG2 Assay for human Retinoic Acid Receptor Alpha (RARE), DR5 submotif (AID 2282934; active = hit-call score of the fitted dose curve at least 0.9, where 1 is the maximum; inactive = score below 0.9); conditions: HepG2 Attagene cis-factorial RARE DR5 reporter, mRNA; actives raise or lower the signal
Method in brief: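 HepG2, transient cis-reporter transfection, 24 h exposure. mRNA readout: RT-PCR, FAM label, HpaI cut, capillary electrophoresis. DMSO baseline, gain/loss fitting.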

Sequence of human Peroxisome Proliferator-activated Receptor alpha (PPARa), PPARA (gene 5465) (Q07869 whole entry, looked up, the tested form may be a part): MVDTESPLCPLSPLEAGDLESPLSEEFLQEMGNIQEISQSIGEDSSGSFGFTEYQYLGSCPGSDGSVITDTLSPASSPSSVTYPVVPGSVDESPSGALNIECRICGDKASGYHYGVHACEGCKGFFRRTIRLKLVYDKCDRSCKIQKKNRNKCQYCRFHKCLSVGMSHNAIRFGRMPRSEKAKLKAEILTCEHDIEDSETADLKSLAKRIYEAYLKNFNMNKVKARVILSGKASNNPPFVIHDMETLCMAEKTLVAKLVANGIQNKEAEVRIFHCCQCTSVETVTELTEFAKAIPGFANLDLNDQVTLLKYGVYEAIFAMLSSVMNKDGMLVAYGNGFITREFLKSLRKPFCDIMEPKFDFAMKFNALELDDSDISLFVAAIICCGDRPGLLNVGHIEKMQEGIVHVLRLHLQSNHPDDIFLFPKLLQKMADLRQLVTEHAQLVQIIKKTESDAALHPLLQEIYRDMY
Sequence of Retinoic acid receptor RXR-alpha (Homo sapiens) (P19793 whole entry, looked up, the tested form may be a part): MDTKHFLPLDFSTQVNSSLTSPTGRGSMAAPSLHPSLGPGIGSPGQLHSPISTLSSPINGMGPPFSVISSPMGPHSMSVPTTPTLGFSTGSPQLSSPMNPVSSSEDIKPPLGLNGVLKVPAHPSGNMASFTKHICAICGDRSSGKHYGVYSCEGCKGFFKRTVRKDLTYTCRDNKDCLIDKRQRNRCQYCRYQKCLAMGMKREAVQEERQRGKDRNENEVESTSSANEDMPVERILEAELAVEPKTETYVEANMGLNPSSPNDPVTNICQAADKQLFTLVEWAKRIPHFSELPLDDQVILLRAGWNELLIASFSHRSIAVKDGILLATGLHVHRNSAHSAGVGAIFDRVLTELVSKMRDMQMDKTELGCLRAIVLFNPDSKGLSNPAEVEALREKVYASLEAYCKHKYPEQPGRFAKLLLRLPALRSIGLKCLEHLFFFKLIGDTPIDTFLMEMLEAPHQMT
Sequence of Retinoic acid receptor alpha (Homo sapiens) (P10276 whole entry, looked up): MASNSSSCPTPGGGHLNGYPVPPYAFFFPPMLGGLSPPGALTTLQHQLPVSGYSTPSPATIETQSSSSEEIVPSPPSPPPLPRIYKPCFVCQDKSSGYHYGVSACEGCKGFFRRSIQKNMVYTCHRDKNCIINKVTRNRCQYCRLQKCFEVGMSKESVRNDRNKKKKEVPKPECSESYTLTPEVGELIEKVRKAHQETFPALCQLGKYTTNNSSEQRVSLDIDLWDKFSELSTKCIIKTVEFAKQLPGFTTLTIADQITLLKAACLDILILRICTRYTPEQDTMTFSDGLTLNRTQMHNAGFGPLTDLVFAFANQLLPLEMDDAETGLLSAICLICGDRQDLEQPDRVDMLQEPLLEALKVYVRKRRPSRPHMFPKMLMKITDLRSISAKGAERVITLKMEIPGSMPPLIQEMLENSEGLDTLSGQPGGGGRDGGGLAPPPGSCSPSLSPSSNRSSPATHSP
Sequence of Cellular tumor antigen p53 (Homo sapiens) (P04637 whole entry, looked up): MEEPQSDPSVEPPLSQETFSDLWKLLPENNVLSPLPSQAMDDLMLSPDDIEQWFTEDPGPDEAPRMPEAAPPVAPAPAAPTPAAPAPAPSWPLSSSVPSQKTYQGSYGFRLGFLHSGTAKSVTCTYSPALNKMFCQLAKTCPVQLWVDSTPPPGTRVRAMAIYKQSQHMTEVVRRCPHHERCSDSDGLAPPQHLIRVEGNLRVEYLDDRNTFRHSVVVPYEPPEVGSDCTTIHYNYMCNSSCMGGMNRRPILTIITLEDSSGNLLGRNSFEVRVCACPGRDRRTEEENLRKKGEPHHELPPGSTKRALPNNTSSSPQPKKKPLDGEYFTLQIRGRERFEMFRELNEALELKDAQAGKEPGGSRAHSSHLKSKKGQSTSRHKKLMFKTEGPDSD
Sequence of Hepatocyte nuclear factor 4-alpha (Homo sapiens) (P41235 whole entry, looked up): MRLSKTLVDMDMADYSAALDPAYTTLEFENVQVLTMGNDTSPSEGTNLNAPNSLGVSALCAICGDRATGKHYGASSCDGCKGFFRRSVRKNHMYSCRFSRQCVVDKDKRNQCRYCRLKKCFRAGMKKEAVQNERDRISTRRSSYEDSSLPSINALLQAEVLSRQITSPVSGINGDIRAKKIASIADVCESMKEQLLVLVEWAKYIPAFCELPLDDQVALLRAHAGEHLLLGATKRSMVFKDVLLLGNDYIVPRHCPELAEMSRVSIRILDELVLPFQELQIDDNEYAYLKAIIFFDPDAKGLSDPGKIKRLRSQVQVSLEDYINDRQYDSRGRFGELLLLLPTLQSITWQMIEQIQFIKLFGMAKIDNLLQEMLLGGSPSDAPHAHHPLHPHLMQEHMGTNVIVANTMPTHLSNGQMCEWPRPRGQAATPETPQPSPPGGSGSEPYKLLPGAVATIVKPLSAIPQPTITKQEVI
Sequence of human Retinoid X Receptor beta (RXRb), RXRB (gene 6257) (P28702 whole entry, looked up): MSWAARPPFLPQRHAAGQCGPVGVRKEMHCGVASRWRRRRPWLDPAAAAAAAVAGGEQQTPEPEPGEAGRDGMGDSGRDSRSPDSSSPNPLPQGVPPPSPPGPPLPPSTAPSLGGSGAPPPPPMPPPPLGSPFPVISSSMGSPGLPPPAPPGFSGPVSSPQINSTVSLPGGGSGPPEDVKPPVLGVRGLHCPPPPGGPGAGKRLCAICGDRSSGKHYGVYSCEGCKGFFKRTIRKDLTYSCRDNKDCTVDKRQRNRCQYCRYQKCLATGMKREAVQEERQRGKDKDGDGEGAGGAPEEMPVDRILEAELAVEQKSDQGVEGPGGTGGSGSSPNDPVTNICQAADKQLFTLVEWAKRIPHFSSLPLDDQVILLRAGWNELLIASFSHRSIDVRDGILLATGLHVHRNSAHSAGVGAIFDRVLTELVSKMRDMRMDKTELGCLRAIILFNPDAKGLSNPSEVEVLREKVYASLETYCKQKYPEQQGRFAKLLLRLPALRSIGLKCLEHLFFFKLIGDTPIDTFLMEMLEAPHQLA
Sequence of Hepatocyte nuclear factor 3-beta (Homo sapiens) (Q9Y261 whole entry, looked up): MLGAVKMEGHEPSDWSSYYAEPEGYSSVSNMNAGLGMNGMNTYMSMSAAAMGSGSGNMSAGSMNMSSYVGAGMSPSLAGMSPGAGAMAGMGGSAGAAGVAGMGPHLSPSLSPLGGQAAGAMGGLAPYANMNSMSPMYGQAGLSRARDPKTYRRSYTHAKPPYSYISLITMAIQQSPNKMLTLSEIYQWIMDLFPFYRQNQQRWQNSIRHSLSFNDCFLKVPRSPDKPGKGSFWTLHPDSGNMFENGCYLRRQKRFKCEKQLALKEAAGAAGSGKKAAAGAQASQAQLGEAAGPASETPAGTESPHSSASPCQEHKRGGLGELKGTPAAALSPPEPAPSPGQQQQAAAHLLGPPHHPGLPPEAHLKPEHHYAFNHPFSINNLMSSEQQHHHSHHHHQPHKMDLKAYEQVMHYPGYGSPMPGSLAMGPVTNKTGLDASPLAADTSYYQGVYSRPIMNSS

## Cc1cc(C)c(S(=O)(=O)O)cc1N=Nc1cc(S(=O)(=O)O)c2ccccc2c1O
[1]
  outcome: inactive
[2]
  outcome: inactive
[3]
  outcome: inactive
[4]
  outcome: inactive
[5]
  outcome: inactive
[6]
  outcome: inactive
[7]
  outcome: inactive
[8]
  outcome: inactive
[9]
  outcome: inactive
[10]
  outcome: inactive
[11]
  outcome: inactive
[12]
  outcome: inactive
[13]
  outcome: inactive
[14]
  outcome: inactive
[15]
  outcome: inactive

## O=S(=O)(O)c1cccc2ccccc12
[2]
  outcome: inactive
[3]
  outcome: inactive
[5]
  outcome: inactive
[16]
  outcome: inactive
[7]
  outcome: inactive
[9]
  outcome: inactive
[17]
  outcome: inactive
[11]
  outcome: inactive
[18]
  outcome: inactive
[19]
  outcome: inactive
[15]
  outcome: inactive

## CCCCCC1CCCC(=O)O1 (centres undefined)
[20]
  outcome: inactive
[2]
  outcome: inactive
[3]
  outcome: inactive
[4]
  outcome: inactive
[5]
  AC50: 44.5 µM (active)
[6]
  outcome: inactive
[7]
  outcome: inactive
[8]
  outcome: inactive
[9]
  outcome: inactive
[17]
  outcome: inactive
[10]
  outcome: inactive
[11]
  outcome: inactive
[12]
  outcome: inactive
[19]
  outcome: inactive
[15]
  outcome: inactive

## COc1c2occc2cc2ccc(=O)oc12
[20]
  outcome: inactive
[1]
  outcome: inactive
[2]
  outcome: inactive
[3]
  outcome: inactive
[5]
  AC50: 27.3 µM (active)
[6]
  outcome: inactive
[9]
  outcome: inactive
[17]
  outcome: inactive
[10]
  AC50: 100 µM (active)
[12]
  outcome: inactive
[13]
  outcome: inactive
[18]
  outcome: inactive
[19]
  outcome: inactive
[14]
  outcome: inactive
[15]
  outcome: inactive

## c1cc[c]([Bi]([c]2ccccc2)[c]2ccccc2)cc1
[2]
  outcome: inactive
[3]
  outcome: inactive
[4]
  outcome: inactive
[6]
  outcome: inactive
[7]
  outcome: inactive
[17]
  outcome: inactive
[10]
  AC50: 7.42 µM (active)

## CNC(=C[N+](=O)[O-])NCCSCc1csc(CN(C)C)n1
[3]
  outcome: inactive
[4]
  outcome: inactive
[5]
  outcome: inactive
[6]
  outcome: inactive
[16]
  outcome: inactive
[7]
  outcome: inactive
[8]
  outcome: inactive
[10]
  outcome: inactive
[12]
  outcome: inactive
[13]
  outcome: inactive
[18]
  outcome: inactive
[19]
  outcome: inactive
[14]
  outcome: inactive

## c1cc(N(CC2CO2)CC2CO2)ccc1Cc1ccc(N(CC2CO2)CC2CO2)cc1 (centres undefined)
[20]
  outcome: inactive
[1]
  outcome: inactive
[2]
  outcome: inactive
[3]
  outcome: inactive
[4]
  outcome: inactive
[5]
  outcome: inactive
[7]
  outcome: inactive
[8]
  outcome: inactive
[17]
  outcome: inactive
[10]
  outcome: inactive
[11]
  outcome: inactive
[12]
  AC50: 26.8 µM (active)
[13]
  outcome: inactive
[18]
  AC50: 81.6 µM (active)
[19]
  AC50: 55.4 µM (active)
[14]
  outcome: inactive
[15]
  AC50: 33.1 µM (active)

## CC=CC(=O)O
[20]
  outcome: inactive
[2]
  outcome: inactive
[3]
  outcome: inactive
[5]
  outcome: inactive
[16]
  outcome: inactive
[7]
  outcome: inactive
[8]
  outcome: inactive
[17]
  outcome: inactive

## O=C(Oc1ccccc1)c1ccccc1
[20]
  outcome: inactive
[2]
  outcome: inactive
[4]
  outcome: inactive
[6]
  outcome: inactive
[7]
  outcome: inactive
[10]
  outcome: inactive

## COC(=O)[C@]1(C)CCC[C@@]2(C)[C@H]1CC=C1C=C(C(C)C)CC[C@@H]12
[20]
  outcome: inactive
[2]
  outcome: inactive
[3]
  outcome: inactive
[4]
  outcome: inactive
[6]
  outcome: inactive
[16]
  outcome: inactive
[8]
  outcome: inactive
[17]
  outcome: inactive
[10]
  outcome: inactive
[11]
  outcome: inactive
[12]
  outcome: inactive
[13]
  outcome: inactive
[18]
  outcome: inactive

## CCCCCCOC(=O)CCCCCCCC(=O)OCCCCCC
[2]
  outcome: inactive
[3]
  outcome: inactive
[4]
  outcome: inactive
[5]
  AC50: 71.6 µM (active)
[16]
  outcome: inactive
[7]
  outcome: inactive
[8]
  outcome: inactive
[9]
  outcome: inactive
[10]
  outcome: inactive
